Consider 33 compounds from PubChem BioAssay.

Chain of Tumor necrosis factor receptor superfamily member 10B (Homo sapiens) (O14763 whole entry, looked up): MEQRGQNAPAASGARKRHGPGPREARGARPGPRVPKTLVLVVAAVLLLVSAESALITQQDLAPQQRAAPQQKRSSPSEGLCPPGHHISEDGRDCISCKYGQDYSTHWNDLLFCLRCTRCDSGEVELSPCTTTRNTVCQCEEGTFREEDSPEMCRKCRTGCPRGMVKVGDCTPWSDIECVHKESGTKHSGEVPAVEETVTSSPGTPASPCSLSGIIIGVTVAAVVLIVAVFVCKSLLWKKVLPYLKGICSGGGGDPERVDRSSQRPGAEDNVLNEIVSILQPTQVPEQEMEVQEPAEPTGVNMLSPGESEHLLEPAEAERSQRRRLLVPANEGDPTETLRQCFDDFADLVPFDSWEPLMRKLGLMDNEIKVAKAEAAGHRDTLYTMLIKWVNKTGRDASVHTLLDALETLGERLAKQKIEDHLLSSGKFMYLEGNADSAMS

The first assay has as its target Tumor necrosis factor receptor superfamily member 10B (Homo sapiens) (UniProt O14763). Put plainly: viability loss of caspase-8 NB7 cells with TRAIL – with/without TRAIL, luminescence panel, confirmation (AID 651596). Conditions: NB7 neuroblastoma + caspase-8, TRAIL sensitization, NB7 Caspase-8, with TRAIL, mean of runs, at 10 µM, stronger effect = higher value.
In the case of `CC1=CC2OC3CC4OC(=O)C=CC=CC(=O)OCCC(C)C(O)C(=O)OCC2(CC1O)C4(C)C31CO1` (stereo unspecified), the activity came to 92.9%.
On to `CC(C)(O)/C=C/C(=O)C(C)(O)C1C(O)CC2(C)C3CC=C4C(C=C(O)C(=O)C4(C)C)C3(C)C(=O)CC12C` (stereo unspecified), for which the activity is 46.5%.
The same measure, in the same setting: the result for `O=c1[nH]c2ccccc2n1C1CCN(C(c2cc3ccccc3o2)c2nnnn2Cc2ccccc2)CC1` (stereo unspecified) reads 73.2%; that for `CNC(=O)O/N=C(\N)Cc1csc2ccc(Cl)cc12`, 87.3%; that for `CCOC(=O)[C@]12Cc3cc(OC)ccc3[C@H]1N(C(C)C)C(=O)c1cc(OC)ccc12`, 28%.
Still for that read-out and setting: then `CN(C)CC(C(=O)Cc1ccccc1)c1ccccc1` (stereo unspecified), with 37.9%; and `CC(C)N(C(=O)CCl)c1ccccc1`, with 98%; and `Cc1ccc(NC(=O)CN2C(=O)CN=C(c3ccccc3)c3cc(Cl)ccc32)cc1`, with 78.1%.
The same measure, in the same setting: the result for `Cc1nc2cc(C(F)(F)F)ccc2n1C1CCN(Cc2nnnn2Cc2ccc3c(c2)OCO3)CC1` reads 53%; that for `CC12CCC(O)CC1CCC1C2CCC2(C)C(C3=CC(=O)OC3)CCC12O` (stereo unspecified), 87.3%; that for `CCCCCCCCCCCCCCCC[N+](C)(C)C`, 96.8%.
Turning to `CCCCCN1C(=O)c2ccccc2[C@@]2(C(=O)OCC)Cc3cc(OC)ccc3[C@@H]12`, the activity turned out to be 47.4%.
For `C[C@]12CCC3C(CCC4=CC(O)CC[C@@]43/C=N/O)C1(O)CCC2C1=CC(=O)OC1` (stereo partly specified), the activity is 87%.
On the same count and under the same terms, the result for `CCCC1(CCC)C(=O)NC(=NCc2ccccc2)NC1=O` reads 51.6%; that for `CCOC(=O)[C@]12Cc3ccc(C)cc3[C@H]1N(C1CCCCC1)C(=O)c1cc(OC)ccc12`, 97.5%.
On to `CC12CCC(O)CC1CCC1C2CCC2(C)C(C3=CC(=O)OC3)C(O)CC12O` (stereo unspecified), for which the activity is 80.4%.
On the same count and under the same terms, then `CC(C)CCn1c(=O)c(C(=O)Nc2ccccc2S(N)(=O)=O)c(O)c2ccccc21`, with 55.4%; and `CC(C)(C)n1cc(C(=O)c2ccc3ccccc3c2O)cn1`, with 55.8%; and `CCOC(=O)[C@]12Cc3cc4ccccc4cc3[C@H]1N(Cc1ccccc1)C(=O)c1cc(OC)ccc12`, with 46.5%.
As for `CCOC(=O)[C@]12Cc3cc4ccccc4cc3[C@H]1N(Cc1ccccc1)C(=O)c1ccccc12`, the activity is 52.8%.
`CC1=CC2OC3CC4OC(=O)C=CC=CC(=O)OCCC(C)C(O)C(=O)OCC2(CC1)C4(C)C31CO1` (stereo unspecified): the activity turned out to be 75.6%.
Still for that read-out and setting: then `CCCCCN1C(=O)c2cc(OC)ccc2[C@@]2(C(=O)OCC)Cc3cc(Cl)ccc3[C@@H]12`, with 87.2%.
Still for that read-out and setting: then `CCOC(=O)[C@]12Cc3ccc(C)cc3[C@H]1N(C1CCCCC1)C(=O)c1ccccc12`, with 90.7%; and `Oc1ccc(-[n+]2c(-c3ccccc3)cc(-c3ccccc3)cc2-c2ccccc2)cc1`, with 90.3%; and `Cc1ccc(-c2cc(-c3ccccc3)cc(-c3ccccc3)[n+]2-c2ccccc2)cc1`, with 96.6%.
The same measure, in the same setting: then `CCC(C)C1NC(=O)C(NC(=O)C(CC(C)C)N(C)C(=O)C2CCCN2C(=O)C(C)O)C(C)OC(=O)C(Cc2ccc(OC)cc2)N(C)C(=O)C2CCCN2C(=O)C(CC(C)C)NC(=O)[C@H](C)C(=O)[C@H](C(C)C)OC(=O)CC1O` (stereo partly specified), with 96.9%; and `CCOC(=O)[C@]12Cc3cc(Cl)ccc3[C@H]1N(C1CCCCC1)C(=O)c1ccccc12`, with 98.5%.
On to `CNC(=O)Oc1ccc(-c2cn3cc(Cl)ccc3n2)cc1`, for which the activity is 85.8%.
Still for that read-out and setting: the result for `CCOc1ccc(-c2c(C)n(-c3ccc(OCC)cc3)c3[n+]2CCCCC3)cc1` reads 61%; that for `C[C@@H]1O[C@@H](O[C@@H]2C=C3CC[C@@H]4C(CC[C@]5(C)[C@@H](c6ccc(=O)oc6)CC[C@]45O)[C@@]3(C)CC2)[C@H](O)[C@H](O)[C@H]1O` (stereo partly specified), 82.4%; that for `CCOC(=O)[C@]12Cc3c(cc(OC)c(OC)c3OC)[C@H]1N(C1CCCCC1)C(=O)c1ccccc12`, 95.8%.
Same read-out and setting: then `CN(C)C(=O)Oc1ccc(OCc2nc3ccccc3[nH]2)cc1`, with 75.7%.
Still for that read-out and setting: the result for `C[C@]12CC[C@H]3C(CCC4(O)CC(O)CC[C@]34C=O)C1=CC[C@H]2c1ccc(=O)oc1` (stereo partly specified) reads 70.2%.

Tested on in another assay: not listed separately
The description is as above. The settings on record: NB7 neuroblastoma + caspase-8, without TRAIL, NB7 Caspase-8, without TRAIL, mean of runs, at 10 µM.
On to `CC1=CC2OC3CC4OC(=O)C=CC=CC(=O)OCCC(C)C(O)C(=O)OCC2(CC1O)C4(C)C31CO1` (stereo unspecified), for which the activity amounted to 96.9%.
Same read-out and setting: the result for `CC(C)(O)/C=C/C(=O)C(C)(O)C1C(O)CC2(C)C3CC=C4C(C=C(O)C(=O)C4(C)C)C3(C)C(=O)CC12C` (stereo unspecified) reads 81.1%.
In the case of `O=c1[nH]c2ccccc2n1C1CCN(C(c2cc3ccccc3o2)c2nnnn2Cc2ccccc2)CC1` (stereo unspecified), the activity is 75.7%.
The same measure, in the same setting: the result for `CNC(=O)O/N=C(\N)Cc1csc2ccc(Cl)cc12` reads 91.2%; that for `CCOC(=O)[C@]12Cc3cc(OC)ccc3[C@H]1N(C(C)C)C(=O)c1cc(OC)ccc12`, 45%.
In the case of `CN(C)CC(C(=O)Cc1ccccc1)c1ccccc1` (stereo unspecified), the activity is 96.3%.
Same read-out and setting: then `CC(C)N(C(=O)CCl)c1ccccc1`, with 98.3%; and `Cc1ccc(NC(=O)CN2C(=O)CN=C(c3ccccc3)c3cc(Cl)ccc32)cc1`, with 85%.
On the same count and under the same terms, then `Cc1nc2cc(C(F)(F)F)ccc2n1C1CCN(Cc2nnnn2Cc2ccc3c(c2)OCO3)CC1`, with 54.3%; and `CC12CCC(O)CC1CCC1C2CCC2(C)C(C3=CC(=O)OC3)CCC12O` (stereo unspecified), with 91.6%.
Take `CCCCCCCCCCCCCCCC[N+](C)(C)C`: the activity stood at 96.8%.
As for `CCCCCN1C(=O)c2ccccc2[C@@]2(C(=O)OCC)Cc3cc(OC)ccc3[C@@H]12`, the activity turned out to be 63%.
Same read-out and setting: then `C[C@]12CCC3C(CCC4=CC(O)CC[C@@]43/C=N/O)C1(O)CCC2C1=CC(=O)OC1` (stereo partly specified), with 92.3%; and `CCCC1(CCC)C(=O)NC(=NCc2ccccc2)NC1=O`, with 20.8%; and `CCOC(=O)[C@]12Cc3ccc(C)cc3[C@H]1N(C1CCCCC1)C(=O)c1cc(OC)ccc12`, with 98%.
For `CC12CCC(O)CC1CCC1C2CCC2(C)C(C3=CC(=O)OC3)C(O)CC12O` (stereo unspecified), the activity turned out to be 53.5%.
Turning to `CC(C)CCn1c(=O)c(C(=O)Nc2ccccc2S(N)(=O)=O)c(O)c2ccccc21`, the activity was 45.3%.
Same read-out and setting: the result for `CC(C)(C)n1cc(C(=O)c2ccc3ccccc3c2O)cn1` reads 51%.
On the same count and under the same terms, the result for `CCOC(=O)[C@]12Cc3cc4ccccc4cc3[C@H]1N(Cc1ccccc1)C(=O)c1cc(OC)ccc12` reads 53.2%; that for `CCOC(=O)[C@]12Cc3cc4ccccc4cc3[C@H]1N(Cc1ccccc1)C(=O)c1ccccc12`, 54.6%; that for `CC1=CC2OC3CC4OC(=O)C=CC=CC(=O)OCCC(C)C(O)C(=O)OCC2(CC1)C4(C)C31CO1` (stereo unspecified), 80.9%.
For the compound `CCCCCN1C(=O)c2cc(OC)ccc2[C@@]2(C(=O)OCC)Cc3cc(Cl)ccc3[C@@H]12`, the activity was 92.8%.
On the same count and under the same terms, the result for `CCOC(=O)[C@]12Cc3ccc(C)cc3[C@H]1N(C1CCCCC1)C(=O)c1ccccc12` reads 90.5%; that for `Oc1ccc(-[n+]2c(-c3ccccc3)cc(-c3ccccc3)cc2-c2ccccc2)cc1`, 59.6%.
As for `Cc1ccc(-c2cc(-c3ccccc3)cc(-c3ccccc3)[n+]2-c2ccccc2)cc1`, the activity came out at 87.8%.
In the case of `CCC(C)C1NC(=O)C(NC(=O)C(CC(C)C)N(C)C(=O)C2CCCN2C(=O)C(C)O)C(C)OC(=O)C(Cc2ccc(OC)cc2)N(C)C(=O)C2CCCN2C(=O)C(CC(C)C)NC(=O)[C@H](C)C(=O)[C@H](C(C)C)OC(=O)CC1O` (stereo partly specified), the activity stood at 98.2%.
For `CCOC(=O)[C@]12Cc3cc(Cl)ccc3[C@H]1N(C1CCCCC1)C(=O)c1ccccc12`, the activity came out at 99.3%.
Same read-out and setting: then `CNC(=O)Oc1ccc(-c2cn3cc(Cl)ccc3n2)cc1`, with 84.1%; and `CCOc1ccc(-c2c(C)n(-c3ccc(OCC)cc3)c3[n+]2CCCCC3)cc1`, with 63%.
Same read-out and setting: then `C[C@@H]1O[C@@H](O[C@@H]2C=C3CC[C@@H]4C(CC[C@]5(C)[C@@H](c6ccc(=O)oc6)CC[C@]45O)[C@@]3(C)CC2)[C@H](O)[C@H](O)[C@H]1O` (stereo partly specified), with 91.5%; and `CCOC(=O)[C@]12Cc3c(cc(OC)c(OC)c3OC)[C@H]1N(C1CCCCC1)C(=O)c1ccccc12`, with 98%; and `CN(C)C(=O)Oc1ccc(OCc2nc3ccccc3[nH]2)cc1`, with 78.1%.
Consider `C[C@]12CC[C@H]3C(CCC4(O)CC(O)CC[C@]34C=O)C1=CC[C@H]2c1ccc(=O)oc1` (stereo partly specified), for which the activity turned out to be 55.2%.
